# Many of the other results were omitted from the sample, so hits are more common in it than they were.
# Shiga toxin inh = A qHTS for Small Molecule Inhibitors of Shiga Toxin; Vero cells, Shiga toxin protein synthesis inhibition reporter; inhibition, % at 38.7 µM; actives 9.2% (n = 290,000); AID 2315, 2010; in the data active = inhibition mostly above about 28%, no sharp cut-off; inactive = mostly below about 43%; note: 0% is about no effect
# RE007 growth inh = qHTS Assay for Inhibitors of the HIV-1 protein Vpr. S. pombe RE007 Vpr strain, BacTiter-Glo ATP luminescence, 24 h. Potency, µM (highest dose often 92.2 µM), for the others: at the highest dose activity change, negative = less growth, actives largely listed as inhibitors. actives 0.21% (n = 360,000). AID 651644, 2012; active = well fitted falling curve with a large enough effect; inconclusive = small, poorly fitted or top-dose-only effect; inactive = no such curve, though single readings can be large or run the other way; note: potency is the fitted concentration of half-maximal effect; % is set by controls: 0 for no effect and ±100 for the full control effect; nearly all actives have a fitted effect of over 50% in size
#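 Fission yeast RE007 carrying one integrated HIV-1 vpr copy, seeded at OD 0.01 in PMG+AL medium with 23 nL pinned compound. Grown 24 h at 30 degrees; viability read by BacTiter-Glo luminescence after 5 min.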
# CHX counter = Cycloheximide Counterscreen for Small Molecule Inhibitors of Shiga Toxin | cell reporter, cycloheximide protein synthesis inhibition counterscreen | max response, % | actives 12% (n = 300,000) | AID 2314, 2010; in the data active = max response mostly above about 13%, no sharp cut-off; inactive = mostly below about 14%; note: read at 38.3 µM for the half of the compounds with a filed dose; 0% is about no effect
# LmPK inh = qHTS Assay for Inhibitors of Leishmania Mexicana Pyruvate Kinase (LmPK); actives 0.37% (n = 290,000); purified LmPK, Kinase-Glo ATP luminescence, 1 h; Potency, µM (titrated, usually from 57.5 µM), for the others: at the top dose activity change, negative = inhibition, usual class: inhibitors; AID 1721, 2009; Q27686; note: potency is the fitted concentration of half-maximal effect; % is set by controls: 0 for no effect and ±100 for the full control effect
# Target sequence (Q27686 whole entry, looked up): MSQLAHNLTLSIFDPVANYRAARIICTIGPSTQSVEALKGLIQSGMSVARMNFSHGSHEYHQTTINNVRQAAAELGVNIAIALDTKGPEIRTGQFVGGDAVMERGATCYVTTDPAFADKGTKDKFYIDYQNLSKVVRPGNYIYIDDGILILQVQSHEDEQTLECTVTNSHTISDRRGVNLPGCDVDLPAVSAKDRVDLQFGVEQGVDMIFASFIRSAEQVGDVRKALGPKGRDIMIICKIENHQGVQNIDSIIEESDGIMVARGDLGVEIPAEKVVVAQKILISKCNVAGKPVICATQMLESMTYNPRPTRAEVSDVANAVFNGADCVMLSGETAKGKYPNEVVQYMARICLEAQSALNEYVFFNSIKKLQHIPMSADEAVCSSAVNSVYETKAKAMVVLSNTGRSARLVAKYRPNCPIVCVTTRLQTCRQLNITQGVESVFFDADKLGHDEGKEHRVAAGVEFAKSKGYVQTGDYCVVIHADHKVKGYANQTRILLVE
#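 In 50 mM imidazole pH 7.2 with 7 mM MgCl2, LmPK (0.1 nM) turned over PEP (0.5 mM) and ADP (0.1 mM) for 1 h at room temperature. Luciferase read-out of ATP.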
# FBPA Giardia inh = qHTS Assay for Inhibitors of Fructose-1,6-bisphosphate Aldolase from Giardia Lamblia; AID 2451, 2010; Potency, µM (highest dose often 59.6 µM), for inactives: at the highest dose activity, negative = inhibition, most hits filed as inhibitors; purified Giardia FBPA; actives 0.71% (n = 290,000); A8B2U2; note: potency is the fitted concentration of half-maximal effect; % is set by controls: 0 for no effect and ±100 for the full control effect; nearly all actives have a fitted effect of over 55% in size
#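 Giardia FBPA (40 nM reagent) was preincubated 10 min at RT with compound (up to 57.5 uM final), then substrate plus GAPDH/TPI/NAD/arsenate coupling system with diaphorase/resazurin was added; resorufin fluorescence (525/598 nm) was read after 20 min.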
# Tb PYK inh = qHTS of Trypanosoma Brucei Inhibitors | pyruvate kinase (Trypanosoma brucei), Q57TT1 | TbPYK enzyme, Kinase-Glo Plus ATP luminescence, 45 min | Potency, µM (doses to about 76.8 µM), for the others: at the highest dose activity, negative = inhibition, hits mostly inhibitors | actives 0.12% (n = 410,000) | AID 624173, 2012; note: potency is the fitted concentration of half-maximal effect; % is set by controls: 0 for no effect and ±100 for the full control effect; nearly all actives have a fitted effect of over 50% in size
#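 T. brucei PYK with substrate was exposed to pin-transferred compounds across a concentration series, then started with 130 uM ADP (final). After 45 min at room temperature, Kinase-Glo Plus luminescence was read, normalized and curve-fitted.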
# Active calls of the source: *; ? = inconclusive; nt = not tested or not shown; ! = not active in a repeat; [ ] = dose if it differs, or a comment. Unless noted, calls come from the whole dose curve; as a rule, active = well fitted curve in the direction sought with a large enough effect; inconclusive = small, poorly fitted or top-dose-only effect, or another doubt; inactive = no such curve, though single readings can be large; an effect the other way counts as inactive or inconclusive.
SMILES,Shiga toxin inh,RE007 growth inh,CHX counter,LmPK inh,FBPA Giardia inh,Tb PYK inh
CCCOc1ccc(N2C(=O)CC(N(CCc3ccccc3)C(=O)c3ccccc3)C2=O)cc1 (stereo unspecified),14.5,-1.6%,21.3*,0.0%,-3.6%,-0.5%
COC(=O)/C=C/c1cnc2ccccc2c1,117.7*,-5.0%,36.2*,0.3%,-4.2%,-1.5%
COc1cccc(-c2cc(=O)[nH][nH]2)c1,24.4,9.6%,21.9*,9.9%,12.0%,0.3%
COc1ccc(S(=O)(=O)c2c(O)c3ccc(C(=O)NCc4ccccc4)cc3[nH]c2=O)cc1,nt,nt,nt,nt,nt,3.2%
CC(C)(C)C(=O)NC(=S)Nc1ccccc1F,40.3,-23.6%,26.4*,-5.5%,0.6%,-7.7%
COc1ccc(/C=N/N2CCOCC2)cc1Cn1cc([N+](=O)[O-])cn1,30.4,0.2%,15.1*,2.9%,4.4%,3.5%
Fc1ccc(Nc2ncncc2-c2ccccc2C(F)(F)F)cc1,nt,nt,nt,nt,-4.4%,nt
O=C(Nc1cccnc1)c1sc(Nc2ccccc2)nc1-c1ccccc1,-18.2,-17.5%,-1.3,0.7%,-11.6%,-5.1%
Cc1cccc(N2CCN(C(=O)c3ccc4ncsc4c3)CC2)c1C,72.1*,0.0%,30.0*,9.3%,7.0%,-19.5%
CCOc1ccc2nc(NC(=O)CN3CCN(C)CC3)sc2c1,50.2,-0.7%,26.8*,-1.9%,-3.3%,-10.5%
CCOC(=O)C1=C(Cc2ccc(F)cc2)C(=O)c2ccccc2C1=O,3.7,?,2.8,?,1.77µM*,?
Nc1c(C(=O)N2CCCC2)sc2nc(-c3ccccc3)ccc12,75.2*,-12.3%,38.8*,1.3%,-4.0%,-7.5%
O=C(c1ccc(C(=O)N2CCCCCC2)cc1)N1CCCCCC1,25.7,5.6%,-1.7,-5.0%,2.4%,-6.4%
O=C1NC(c2ccc(Br)cc2)=N/C1=C/c1ccco1,62.9*,-5.7%,40.7*,-3.4%,?,-4.9%
Nc1c(C(=O)NCc2ccccc2)nnn1Cc1cccc(Br)c1,nt,nt,nt,nt,nt,-7.7%
Cc1ccccc1OCc1ccc(C(=O)N2CC(C)OC(C)C2)o1 (stereo unspecified),-11.9,5.7%,4.4,-1.9%,2.2%,6.6%
O=C(NCc1cccnc1)C1Cc2c(-c3ccc(Cl)cc3)ccnc2O1 (stereo unspecified),nt,-16.6%,nt,nt,nt,1.1%
Cc1c(/C(O)=C2\C(=O)C(=O)N(CCCN(C)C)C2c2ccccc2)cnn1-c1ccccc1 (stereo unspecified),-6.6,12.6%,-3.8,0.7%,-2.0%,1.2%
Cc1cc(NC(=O)c2cc(-c3ccc(Br)cc3)on2)no1,-3.1,1.8%,-3.1,5.2%,-1.5%,-1.3%
Cc1ccc(C)c(CNC(=O)C2CCCCN2S(=O)(=O)c2ccc(F)cc2)c1 (stereo unspecified),nt,nt,nt,nt,nt,-9.3%
CCCc1cc(C(=O)NC(C)C2CCCO2)cs1 (stereo unspecified),71.4*,0.7%,40.4*,-1.6%,nt,-6.4%
COC(=O)c1ccccc1NC(=O)Cn1nc(C)c2nn(-c3ccc(Cl)cc3)c(C)c2c1=O,nt,nt,nt,nt,nt,-0.7%
CN1CCCCC1c1ccc(-c2cccnc2)nc1 (stereo unspecified),-9.3,0.2%,15.6*,-3.6%,?,1.7%
C=CCn1c(-c2cc(-c3ccc(C)cc3)nc3ccccc23)n[nH]c1=S,13.0,-0.7%,13.0,6.5%,2.3%,-30.6%
O=C(Nc1cc(Br)ccc1O)c1cc(-c2cccs2)on1,78.5*,-14.0%,21.6*,-1.8%,-2.5%,0.0%
O=C(/C=C/Sc1ccccc1)c1ccccc1,182.3*,?,139.9*,?,-2.5%,7.9%
Cc1ccnc(Nc2nc(-c3ccccc3)cs2)c1,89.5*,-29.8%,55.3*,-7.8%,5.7%,-3.0%
CC(C)Oc1ccc(CN2CCC(n3nccc3NC(=O)C3CC3)CC2)cc1,-35.3,0.8%,1.7,-12.1%,nt,2.6%

# Screening results from PubChem.
